hNpr1 antagonist: antagonists of human natriuretic peptide receptor Npr1; P16066; 1.6% of 76,000 active; HEK293 hNpr1 GloSensor cGMP, ANP-stimulated luminescence; Potency, µM (top dose mostly 46.3 µM), for inactives: top-dose activity change, negative = inhibition, actives largely listed as inhibitors; calls by dose curve; also: nearly all actives have a fitted effect of over 60% in size
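HEK293 cells stably expressing human Npr1 and cGMP GloSensor pGS-40F, loaded 2 h with 2% GloSensor reagent, given compound 30 min at room temperature. Luminescence read before and 20 min after 0.1 nM hNppA.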
NIH3T3 tox: kills NIH 3T3 cells. NIH 3T3 viability, CellTiter-Glo ATP luminescence, 48-72 h. Potency, µM (highest dose often 96.7 µM), for the others: at the highest dose activity change, negative = cytotoxicity, hits mostly inhibitors. 4.3% of 94,000 active. AID 1345082; also: nearly all actives have a fitted effect of over 55% in size
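Cells were seeded at 400 per well, treated with pin-transferred compound, and kept 48 or 72 hr at 37 °C before CellTiter-Glo addition and luminescence imaging of cellular ATP.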
FLuc inh: Photinus pyralis luciferase inhibition. purified P. pyralis luciferase, luminescence, biochemical. 2.5% of 76,000 active. Potency, µM (doses to about 115 µM), actives largely listed as inhibitors; also: nearly all actives have a fitted effect of over 65% in size
Target sequence (P08659 whole entry, looked up): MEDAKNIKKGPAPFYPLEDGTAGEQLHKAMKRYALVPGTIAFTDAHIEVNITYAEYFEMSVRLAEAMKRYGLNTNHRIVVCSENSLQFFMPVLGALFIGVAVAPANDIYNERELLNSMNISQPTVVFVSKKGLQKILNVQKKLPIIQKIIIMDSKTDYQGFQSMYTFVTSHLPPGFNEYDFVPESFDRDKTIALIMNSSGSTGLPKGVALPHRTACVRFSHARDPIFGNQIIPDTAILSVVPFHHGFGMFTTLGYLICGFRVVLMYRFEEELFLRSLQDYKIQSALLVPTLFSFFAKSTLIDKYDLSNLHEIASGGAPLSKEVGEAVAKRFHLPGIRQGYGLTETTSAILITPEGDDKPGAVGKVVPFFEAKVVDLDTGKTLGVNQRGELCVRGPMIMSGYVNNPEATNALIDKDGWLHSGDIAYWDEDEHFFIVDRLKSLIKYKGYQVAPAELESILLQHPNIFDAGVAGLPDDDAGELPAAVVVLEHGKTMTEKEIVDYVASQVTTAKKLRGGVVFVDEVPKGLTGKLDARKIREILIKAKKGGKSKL
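Inhibitors were tested against purified firefly luciferase in a biochemical, low-substrate format (both substrates at 10uM) and luminescence measured with a CCD imager.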
GPT2 inhibitor: inhibitors of human GPT2 alanine aminotransferase | Q8TD30 | Potency, µM (titrated, usually from 57.7 µM), for the others: top-dose activity change, negative = inhibition, usual class: inhibitors | Recombinant GPT2, coupled pyruvate oxidase/HRP Amplex Red fluorescence | 0.25% of 100,000 active; also: nearly all actives have a fitted effect of over 60% in size
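Inhibition is scored from Amplex Red fluorescence generated when pyruvate oxidase and HRP act on pyruvate released by GPT2. Reactions contain 10ng/uL enzyme, 250uM a-KG and 2mM L-alanine and run 30 min at room temperature.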
HEK293 tox: HEK 293 cell cytotoxicity; 6.6% of 94,000 active; HEK 293 viability, ATP luminescence (CellTiter-Glo), 48-72 h; Potency, µM (top dose mostly 115 µM), without a hit: at the top dose activity change, negative = cytotoxicity, actives largely listed as inhibitors; AID 1345083; also: nearly all actives have a fitted effect of over 60% in size
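Read-out: CellTiter-Glo ATP luminescence. Cells: HEK 293, 250 cells/well. Exposure: 48 or 72 hr, 37 degree Celsius.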
* hit, by the source's call; i = inactive; ? = inconclusive; nt = no result shown; [ ] = another dose, or the depositor's remark. This is a sample that favours compounds with a hit; in the whole collection about 10% have one here. Unless noted, calls follow the shape of the dose curve; as a rule, active = well fitted curve in the direction sought with a large enough effect; inconclusive = small, poorly fitted or top-dose-only effect, or another doubt; inactive = no such curve, though single readings can be large; an effect the other way counts as inactive or inconclusive. % is scaled to controls: 0 for no effect and ±100 for the full control effect; potency is read from the fitted curve at half-maximal effect.

SMILES	hNpr1 antagonist	NIH3T3 tox	FLuc inh	GPT2 inhibitor	HEK293 tox
COc1ccc2nc3n(c2c1)[C@@H](CNS(=O)(=O)c1ccc(F)cc1)COC3	0.1%[70.6 µM]	?	i	i	-29.5%[172 µM]
COc1cccc(-c2cc(-c3c(C)noc3C)cc3c2C(=O)N(C)C3)c1OC	-0.6%[70.6 µM]	?	i	-8.5%[88.5 µM]	?
COc1ccc(-n2nc(C3CCCN(C(=O)C4CC4)C3)[nH]c2=O)cc1 (centres undefined)	-16.2%[70.6 µM]	-9.6%[138 µM]	i	i	-1.9%[172 µM]
NCc1ccc(-c2cccc(O)c2)cc1	nt	89.1µM*	nt	3.6%[88.5 µM]	89.1µM*
Cc1ccc(OCc2nc(C3CN(C(=O)c4cc(C)nn4C)C3)no2)cc1	?	-24.0%	39.8µM*	i	44.7µM*
O=C(c1cccc2c1CCN2C(=O)Nc1ccccc1)N1CCN(c2ccccc2)CC1	-23.6%	-17.1%	28.2µM*	i	?
CNC1CCN(C(=O)CC2(Cc3ccccc3)C(=O)N(C)c3ccccc32)CC1 (centres undefined)	-3.8%	-9.8%	i	0.6%	-1.1%
OC[C@@H]1CNC[C@H]1C1CCN(Cc2cccc(Cl)c2F)CC1	-5.3%	?	i	i	?
O=C(c1ccn(C(F)F)n1)N1CCc2nc(-c3ccc(Cl)cc3)[nH]c2C1	-0.3%	?	?	5.0%	89.1µM*
Cc1ccccc1CN1CCC2(CC1)COCCN2C(=O)OCc1ccccc1	-17.3%[70.6 µM]	?	i	-5.0%[88.5 µM]	100µM*
Cc1nn(CCNC(=O)c2cn(CCN)nn2)c(C)c1Cl	-1.1%	-8.8%	i	i	3.5%
COc1ccccc1N1CCCc2ncc(C(=O)N(C)Cc3ccccc3)cc21	3.5%[70.6 µM]	?	i	i	100µM*
CN1CCC(OC2CCN(C(=O)c3ccccc3)CC2)CC1	-5.2%	-4.9%	i	4.2%	1.9%
CC1=C[C@@H](CNC(=O)c2ccncc2)[C@H](C(C)C)C[C@H]1CC(=O)N1CCCC1	4.6%[70.6 µM]	-20.9%[138 µM]	?	-6.4%[88.5 µM]	-19.2%[172 µM]
COc1ccc(-c2noc(-c3nc(-c4ccccn4)no3)n2)cc1	0.1%	i	i	i	8.8%
CC1=NS(=O)(=O)N(Cc2ccccc2)C=C1C(=O)OCc1noc(C2CCCC2)n1	-24.5%	?	i	-6.8%	?
CN(c1cc(=O)c2ccnc(-c3ccc(F)c(Cl)c3)c2o1)C1CCOCC1	-10.7%[70.6 µM]	?	i	4.9%[88.5 µM]	-16.8%[172 µM]
O=C(CN1C(=O)NC(c2ccccc2Cl)C2=C1COC2=O)NCCc1ccc(Cl)cc1 (centres undefined)	-4.8%	?	i	i	?
O=C1c2cnc(-c3ccc(F)cc3)nc2OCCN1Cc1ccc(F)cc1F	-11.0%[70.6 µM]	?	i	i	?
CC(C)(C)c1cc(C[C@H]2CNCC[C@H]2CC(=O)N2CCC(Cc3ccccc3)CC2)no1	3.1%	28.2µM*	i	i	22.4µM*
COCc1ccc2c(c1)c(OC(C)(C)C(=O)NCCN1CCOCC1)nn2Cc1cccnc1	4.8%	?	i	4.2%	-2.3%
O=C(CCC1CCN(c2cc(NC3CC3)ncn2)CC1)Nc1ccccc1	?	-24.4%	?	i	?
COc1ccc(N2Cc3c(ncnc3N3CCC(Cc4ccccc4)CC3)N(C)CC2=O)cc1	-5.8%	?	i	?	?
Cc1ccc(NC(=O)CC2CCCN(c3cnn(CC4CC4)c(=O)c3)C2)cc1C (centres undefined)	-5.6%	39.8µM*	i	i	?
Cc1noc(-c2ccc(N3CCN(Cc4nccn4C)CC3)nc2)n1	2.6%	i	i	-9.6%	3.4%
SMILES	hNpr1 antagonist	NIH3T3 tox	FLuc inh	GPT2 inhibitor	HEK293 tox
CCC1Oc2ccc(NC(=O)c3ccc(C#N)cc3)cc2CN(Cc2ccccc2F)C1=O (centres undefined)	-20.1%	?	i	i	44.7µM*
Cc1ccc(-c2cc(N3CCCN(C(=O)c4ccco4)CC3)n[nH]2)cc1C	-10.3%	31.6µM*	i	i	?
O=C(NCc1ccccc1)C1CCCN(c2nccc(Nc3ccccc3F)n2)C1 (centres undefined)	nt	31.6µM*	nt	-13.4%	17.8µM*
O=C(Cc1ccc(F)cc1)Nc1ccc2ncnc(N3CCCCC3)c2c1	-16.4%	35.5µM*	i	-9.3%	?
COc1ncccc1CNC[C@H]1Cn2cc(-c3ccc4c(c3)OCCCO4)nc2CO1	-2.1%[70.6 µM]	?	50.1µM*	i	89.1µM*
COc1ccc(Nc2ccc3c(n2)CN(Cc2nc4ccccc4s2)C(=O)CO3)cn1	?	?	?	i	50.1µM*
COc1ccccc1C(=O)NC1CCCc2c1[nH]c1c(Cl)cccc21 (centres undefined)	5.0%	?	i	i	?
CS(=O)(=O)c1ccc(-c2cnc([C@@H]3COCCN3Cc3ccc(Cl)cc3)[nH]2)cc1	-15.4%[70.6 µM]	?	i	3.8%[88.5 µM]	79.4µM*
O=C(Nc1ccc2c(c1)CN(Cc1ccc(Cl)cc1)C(=O)CO2)c1ccc(F)cc1F	-26.6%	?	i	i	79.4µM*
COC(=O)[C@@H]1Cc2c([nH]c3ccccc23)[C@H]2C[C@H](NCCc3cnc[nH]3)C[C@@H](c3ccccc3F)N21	-20.8%	?	i	-1.9%	22.4µM*
O=C(CC(c1cccc([N+](=O)[O-])c1)c1c[nH]c2ccccc12)NCCc1ccccc1 (centres undefined)	?	25.1µM*	i	i	31.6µM*
CCOCCCNC(=O)N1CC(Oc2ccc(-c3nc(-c4ccccc4)no3)cc2)C1	0.562µM*	-28.1%	?	3.8%	?
COc1ccc(CN2C(=O)COC[C@@H]2[C@H](O)c2ccc(NC(=O)c3ccc(C(C)(C)C)cc3)cc2)cc1	2.8%	22.4µM*	14.1µM*	-0.1%	28.2µM*
COc1ccc2c(c1)CN(CC=C(C)C)C(=O)CCN2CC(O)COc1ccccc1 (centres undefined)	nt	?	nt	nt	79.4µM*
Cc1ccc(C(=O)N2CCN(C(=O)c3nnn4c3COC(c3ccc(C)cc3)C4)CC2)cc1 (centres undefined)	-24.9%	-13.6%	i	-2.9%	?
COc1nc2nc(CCc3ccccc3)n(C)c2cc1-c1cccc(CO)c1	-1.6%[70.6 µM]	?	70.8µM*	-4.4%[88.5 µM]	?
COc1cccc(CN2CCCCCCNC(=O)[C@@H]3C[C@@H](C(=O)N4CCc5ccccc5C4)C[C@@H]32)c1	-10.6%	?	i	-5.4%	?

Compound activity as filed in PubChem.
